Source: PubChem BioAssay
The list is not random: actives were taken first. Their share in the collection is about 2.8%.
esBAF inh = SWI/SNF esBAF complex inhibition; mouse ES cells, Bmi1-luciferase knock-in reporter, 24 h; 100% = twice the neutral-well signal; reporter increase, % at 12.5 µM; 2% of 350,000 active; in the data active = activation above about 40%; inconclusive = no clear call, values can overlap the other calls;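 note: a rise in the Bmi1 reporter signal indicates esBAF inhibition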
GAA850 FXN act = increases GAA850 frataxin promoter reporter activity; HEK293 lucGAA850 FXN promoter luciferase reporter, 24 h; percent of 10 µM SAHA response; activation, % at 6 µM; 0.56% of 360,000 active;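 active = activation above the average of all compounds screened plus 3 SD, cutoff fixed separately per campaign, cut at about 7.5% in these data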
Wnt bcat act = Wnt/beta-catenin pathway activation; Wnt/beta-catenin reporter cell assay, activator, plate reader; activation, % at 9.35 µM; 1.2% of 300,000 active; AID 743398; in the data active = activation above about 30%, passing the limit was not always enough; inconclusive = no clear call, values can overlap the other calls
MITF act = activators of MITF-driven TRPM1 promoter activity in SK-MEL-5 cells. activation, % at 12.5 µM. SK-MEL-5 TRPM1-promoter luciferase, 24 h; % of positive control, neutral wells = 0. AID 588334. 0.75% of 300,000 active;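 active = mean activation of at least 80% with every replicate also reaching 80%; inconclusive = mean reaches 80% but some replicate falls short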
GAA30 FXN cntr = activates GAA30 frataxin promoter, counter-screen for GAA850 activators; shares compounds with GAA850 FXN act; HEK293 lucGAA30 FXN promoter luciferase, 24 h; DMSO = 0%, 5 µM ipriflavone = 100%; activation, % at 6 µM; 66% of 1,900 active; AID 588350;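 active = mean activation above the mean of solvent-only control wells plus 3 SD, cut at about 22% in these data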;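 note: counterscreen of GAA850 promoter hits where activity marks nonselective or luminescence artifacts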
GAA850 confirm = confirmation of GAA850 frataxin (FXN) promoter activators; 86% of 1,900 active; activation, % at 6 µM; AID 588351; HEK293 lucGAA850 FXN promoter luciferase reporter, 24 h; 100% = activation by SAHA; shares compounds with GAA850 FXN act;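 active = mean activation above a set limit taken from the primary screen, cut at about 8% in these data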
A number is an active result; i = inactive; ? = inconclusive; nt = not tested or not shown.

SMILES	esBAF inh	GAA850 FXN act	Wnt bcat act	MITF act	GAA30 FXN cntr	GAA850 confirm
CC(=O)c1sc(-c2ccccc2)cc1N	nt	i	i	nt	nt	nt
C[C@H]1CN([C@@H](C)CO)C(=O)c2cc(C3=CCCC3)cnc2O[C@H]1CN(C)Cc1ccccn1	i	nt	nt	nt	nt	nt
COc1ccc(OC)c2nc(-c3ccc4c(c3)OCO4)ccc12	i	9.5	48	i	124	44
COc1ccc(NC(=O)N(C)C[C@@H]2Oc3ncc(-c4cccnc4)cc3C(=O)N([C@@H](C)CO)C[C@@H]2C)cc1	i	nt	nt	nt	nt	nt
C[C@@H]1CN([C@@H](C)CO)C(=O)c2cc(NS(=O)(=O)c3ccc(Cl)cc3)ccc2O[C@@H](C)CCCCO[C@@H]1CN(C)C(=O)Nc1ccc2c(c1)OCO2	i	nt	nt	nt	nt	nt
O=C(C[C@H]1C=C[C@H](NC(=O)Nc2cc(F)ccc2F)[C@H](CO)O1)Nc1ccc(-c2ccccc2)cc1	i	nt	nt	nt	nt	nt
Cc1noc(C)c1S(=O)(=O)Nc1ccc2c(c1)CC(=O)N([C@@H](C)CO)C[C@@H](C)[C@H](CN(C)C(=O)Nc1ccccc1)O2	i	nt	nt	nt	nt	nt
Cc1ccsc1C(=O)N/N=C/c1ccc2c(c1)OCO2	nt	8.8	i	i	104	29
CC(C)C[C@@]12C(=O)N(c3cccc(Cl)c3)C(=O)N1[C@H](c1ccc(F)cc1)[C@@H]1C(=O)N(C3CCCCC3)C(=O)[C@@H]12	i	12	i	i	i	20
Cc1ccc(C(=O)NCc2ccc3c(c2)OCO3)cc1C	i	8.7	i	i	57	22
CCN1CCN(C(=O)c2oc(=O)c3ccccc3c2-c2ccc(C)cc2)CC1	i	15	i	i	i	i
Cc1cccc(C(=O)Nc2ccc(C(=O)/C=C/c3ccncc3)cc2)c1	i	16.6	i	i	i	27.3
COc1ccc(NC(=O)N(C)C[C@H]2Oc3ccc(NC(=O)NC(C)C)cc3C(=O)N([C@@H](C)CO)C[C@@H]2C)cc1	i	nt	nt	nt	nt	nt
COc1ccc(/C=C/C2=NNC(=O)CC2)cc1	nt	7.7	i	i	83	32
CCCCCCOc1ccc(/C(C)=N/NC2=NCCN2)cc1[N+](=O)[O-]	nt	7.8	i	i	28	17
Cc1ccc(OCc2cc(C(=O)N3CC4C[C@@H]5CC3C[C@H](C4)C5)no2)cc1C	52	9.0	i	110	97	31
CO[C@@H]1CN(C)C(=O)c2ccc(NC(=O)Nc3c(C)noc3C)cc2OC[C@H](C)NC[C@@H]1C	i	nt	nt	nt	nt	nt
C[C@@H]1CN([C@H](C)CO)C(=O)Cc2cc(NC(=O)Cn3cnnn3)ccc2O[C@H]1CN(C)Cc1ccc(Oc2ccccc2)cc1	i	nt	nt	nt	nt	nt
CCOC(=O)CNC(=S)N(Cc1cccs1)C1CCCCC1	nt	8.0	i	i	i	9.2
CN(C(=O)c1ccco1)c1nc(-c2ccc(Cl)cc2)cs1	i	i	i	i	nt	nt
CCCNC(=O)[C@H]1[C@H](CO)[C@H]2Cn3c(ccc(/C=C/c4ccccc4)c3=O)[C@@H]1N2C(=O)c1cccnc1	i	nt	nt	nt	nt	nt
CN(C)/C=C(/C(=O)c1ccccc1Cl)S(=O)(=O)c1ccccc1	i	i	nt	nt	nt	nt
O=C1[C@H]2[C@@H](c3ccc(F)cc3)N3C(=O)N(c4cccc(F)c4)C(=O)[C@@]3(Cc3ccc(Cl)cc3)[C@H]2C(=O)N1C1CCCCC1	i	12	i	i	i	11
COc1ccc(S(=O)(=O)Nc2ccc3c(c2)C(=O)N([C@H](C)CO)C[C@@H](C)[C@H](CN(C)Cc2ccc(Oc4ccccc4)cc2)O3)cc1	i	nt	nt	nt	nt	nt
Cn1cccc1/C=C1\CCC/C(=C\c2cccn2C)C1=O	81	12	71	nt	99	39
SMILES	esBAF inh	GAA850 FXN act	Wnt bcat act	MITF act	GAA30 FXN cntr	GAA850 confirm
C[C@@H]1CN([C@H](C)CO)C(=O)c2cccc(NC(=O)c3ccncc3)c2O[C@@H]1CN(C)S(=O)(=O)c1cccs1	i	nt	nt	nt	nt	nt
COc1ccccc1N(C)S(=O)(=O)c1ccc(Cl)c(C(=O)NCC2(N(C)C)CCCCC2)c1	i	12	i	i	25	i
O=C(O)c1ccc(-c2noc(-c3ccc(F)cc3)n2)cc1	i	i	i	i	nt	nt
C[C@@H]1CN([C@@H](C)CO)C(=O)c2cc(NC(=O)C3CCCCC3)ccc2O[C@@H](C)CCCCO[C@H]1CN(C)Cc1ccccc1	i	nt	nt	nt	nt	nt
COC(=O)c1ccc(COC(=O)CNC(=O)c2ccc(-c3ccccc3)cc2)cc1	nt	8.1	i	i	76	22
CN(C)S(=O)(=O)c1ccc(N2CCCC2)c(C(=O)Nc2ccc(F)cc2F)c1	nt	i	i	i	nt	nt
O=C(c1cc2ccccc2o1)c1cccs1	?	8.3	58	nt	117	40
CCOC(=O)[C@H]1[C@H]2COc3ccccc3[C@@H]2N2C(=O)c3c(C)cc(C)cc3NC(=O)[C@@]12C	i	11	i	i	28	11
Cc1ccc(-n2ncc(Cl)c2C(=O)NC2CC2)cc1	i	8.6	i	i	110	32
C[C@H](CO)N1C[C@H](C)[C@@H](CN(C)C(=O)Nc2ccccc2)Oc2ncc(C#CC3CCCC3)cc2C1=O	i	nt	nt	nt	nt	nt
CC(C)C[C@@]12C(=O)N(c3cccc(Br)c3)C(=O)N1[C@H](c1ccc(Cl)cc1)[C@@H]1C(=O)N(C3CCCCC3)C(=O)[C@@H]12	i	i	i	i	nt	nt
Clc1ccc(-c2cnc3cccnn23)cc1	49.8	9.0	i	nt	38.0	15.1
CN(c1ccccc1)c1nc2ccsc2c(=O)s1	47	7.7	i	99	94	36
O=C1[C@H]2[C@@H](c3ccc(Cl)cc3)N3C(=O)N(c4cccc(F)c4)C(=O)[C@@]3(Cc3ccc(Cl)cc3)[C@H]2C(=O)N1C1CCCCC1	nt	i	nt	i	nt	nt
COc1ccccc1-c1ccc([C@@H]2[C@@H](C#N)N(C(=O)NC(C)C)[C@@H]2CO)cc1	i	nt	nt	nt	nt	nt
Cc1ccc([N+](=O)[O-])cc1N/C=C/C(=O)c1ccco1	55	9.3	i	i	27	25
Cn1ncc2c1ncn1nc(CCc3ccccc3)nc21	i	9.1	i	i	106.1	29.1
COc1ccc(C(C)(C)C)cc1NC(=O)c1cc(S(=O)(=O)N(C)C)ccc1N1CCCC1	nt	15	i	i	i	9.3
O=C(C[C@@H]1C[C@@H]2c3cc(NC(=O)c4cccnc4)ccc3O[C@@H]2[C@@H](CO)O1)NCCN1CCCCC1	i	nt	nt	nt	nt	nt
C[C@@H]1CN([C@@H](C)CO)C(=O)c2cc(NS(=O)(=O)c3ccc(Cl)cc3)ccc2O[C@@H]1CN(C)Cc1ccc(-c2ccccc2)cc1	i	nt	nt	nt	nt	nt
COc1cc2c(c(OCC(=O)NC(C)C)c1)C(=O)O[C@@H](C)CCCC(=O)CCCCC2	i	12	i	i	23	9.8
